{
  "source": "the supplement of paper PMC8728848",
  "experiment_in_all_cases": "glycan array binding signal (z-score within array); higher = stronger binding",
  "details_in_all_cases": "glycan notation: IUPAC condensed, linker removed",
  "key": {"[1]": {"target": "Glc(a1-6)Glc(a1-6)Glc(a1-6)Glc", "outline": "(§1)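 From the Consortium for Functional Glycomics database, 3228 arrays were curated, keeping only those whose protein sequence was available. Binding is given as a within-array Z-score averaged across arrays sharing a protein sequence and across linkers. Negative Z-scores can be read as non-binding.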"}, "Glc(b1-4)Glc": {"target": "Glc(b1-4)Glc", "outline": "as §1"}, "GlcA(b1-6)Gal": {"target": "GlcA(b1-6)Gal", "outline": "as §1"}, "[2]": {"target": "GlcNAc(b1-3)Gal(b1-4)GlcNAc(b1-2)[GlcNAc(b1-3)Gal(b1-4)GlcNAc(b1-6)]Man(a1-6)[GlcNAc(b1-3)Gal(b1-4)GlcNAc(b1-2)Man(a1-3)]Man(b1-4)GlcNAc(b1-4)GlcNAc", "outline": "as §1"}, "[3]": {"target": "GlcNAc(b1-3)Gal(b1-4)GlcNAc(b1-3)Gal(b1-4)GlcNAc(b1-3)Gal(b1-4)GlcNAc(b1-2)Man(a1-3)[GlcNAc(b1-3)Gal(b1-4)GlcNAc(b1-3)Gal(b1-4)GlcNAc(b1-3)Gal(b1-4)GlcNAc(b1-2)Man(a1-6)]Man(b1-4)GlcNAc(b1-4)GlcNAc", "outline": "as §1"}, "[4]": {"target": "GlcNAc(b1-3)Gal(b1-4)GlcNAc(b1-3)Gal(b1-4)GlcNAc(b1-3)Gal(b1-4)GlcNAc(b1-2)[GlcNAc(b1-3)Gal(b1-4)GlcNAc(b1-3)Gal(b1-4)GlcNAc(b1-3)Gal(b1-4)GlcNAc(b1-6)]Man(a1-6)[GlcNAc(b1-3)Gal(b1-4)GlcNAc(b1-3)Gal(b1-4)GlcNAc(b1-3)Gal(b1-4)GlcNAc(b1-2)Man(a1-3)]Man(b1-4)GlcNAc(b1-4)[Fuc(a1-6)]GlcNAc", "outline": "as §1"}, "[5]": {"target": "GlcNAc(b1-3)Gal(b1-4)GlcNAc(b1-3)Gal(b1-4)GlcNAc(b1-3)Gal(b1-4)GlcNAc(b1-3)Gal(b1-4)GlcNAc(b1-2)Man(a1-3)[GlcNAc(b1-3)Gal(b1-4)GlcNAc(b1-3)Gal(b1-4)GlcNAc(b1-3)Gal(b1-4)GlcNAc(b1-3)Gal(b1-4)GlcNAc(b1-2)Man(a1-6)]Man(b1-4)GlcNAc(b1-4)GlcNAc", "outline": "as §1"}, "[6]": {"target": "GlcNAc(b1-3)Gal(b1-4)GlcNAc(b1-3)Gal(b1-4)GlcNAc(b1-3)GalNAc", "outline": "as §1"}, "[7]": {"target": "GlcNAc(b1-3)[GlcNAc(b1-6)]Gal(b1-4)GlcNAc", "outline": "as §1"}, "GlcNAc(b1-4)GlcNAc": {"target": "GlcNAc(b1-4)GlcNAc", "outline": "as §1"}, "[8]": {"target": "Man(a1-2)Man(a1-3)[Man(a1-2)Man(a1-6)]Man", "outline": "as §1"}, "[9]": {"target": "Man(a1-3)[Man(a1-6)]Man(b1-4)GlcNAc(b1-4)[Fuc(a1-6)]GlcNAc", "outline": "as §1"}, "[10]": {"target": "Neu5Ac(a2-3)Gal(b1-3)GalNAc6S", "outline": "as §1"}, "[11]": {"target": "Neu5Ac(a2-3)Gal(b1-3)]Neu5Ac(a2-3)Gal(b1-4)]GlcNAc", "outline": "as §1"}, "[12]": {"target": "Neu5Ac(a2-3)Gal(b1-4)GlcNAc(b1-3)Gal(b1-4)GlcNAc(b1-3)Gal(b1-4)GlcNAc(b1-2)Man(a1-3)[Neu5Ac(a2-3)Gal(b1-4)GlcNAc(b1-3)Gal(b1-4)GlcNAc(b1-3)Gal(b1-4)GlcNAc(b1-2)Man(a1-6)]GalNAc", "outline": "as §1"}, "[13]": {"target": "Neu5Ac(a2-3)Gal(b1-4)GlcNAc(b1-6)[Gal(b1-3)]GalNAc", "outline": "as §1"}, "[14]": {"target": "Neu5Ac(a2-3)Gal(b1-4)[Fuc(a1-3)]GlcNAc6S", "outline": "as §1"}, "[15]": {"target": "Neu5Ac(a2-3)[GalNAc(b1-4)]Gal(b1-4)Glc", "outline": "as §1"}, "[16]": {"target": "Neu5Ac(a2-6)Gal(b1-4)GlcNAc(b1-2)Man(a1-3)[GlcNAc(b1-4)][Neu5Ac(a2-6)Gal(b1-4)GlcNAc(b1-2)Man(a1-6)]Man(b1-4)GlcNAc(b1-4)GlcNAc", "outline": "as §1"}, "[17]": {"target": "Neu5Ac(a2-6)Gal(b1-4)GlcNAc(b1-2)Man(a1-6)Man(b1-4)GlcNAc(b1-4)GlcNAc", "outline": "as §1"}, "[18]": {"target": "Neu5Ac(a2-6)Gal(b1-4)GlcNAc(b1-3)Gal(b1-4)GlcNAc(b1-3)Gal(b1-4)GlcNAc(b1-2)Man(a1-3)[Neu5Ac(a2-6)Gal(b1-4)GlcNAc(b1-3)Gal(b1-4)GlcNAc(b1-3)Gal(b1-4)GlcNAc(b1-2)Man(a1-6)]GalNAc", "outline": "as §1"}, "[19]": {"target": "Neu5Ac(a2-6)Gal(b1-4)GlcNAc(b1-3)Gal(b1-4)GlcNAc(b1-3)[Neu5Ac(a2-6)Gal(b1-4)GlcNAc(b1-3)Gal(b1-4)GlcNAc(b1-6)]GalNAc", "outline": "as §1"}, "[20]": {"target": "Neu5Ac(a2-6)Gal(b1-4)GlcNAc(b1-3)Gal(b1-4)[Fuc(a1-3)]GlcNAc(b1-3)Gal(b1-4)[Fuc(a1-3)]GlcNAc", "outline": "as §1"}, "Neu5Ac(a2-6)GalNAc": {"target": "Neu5Ac(a2-6)GalNAc", "outline": "as §1"}, "[21]": {"target": "Neu5Ac(a2-8)Neu5Ac(a2-3)Gal(b1-4)GlcNAc", "outline": "as §1"}, "[22]": {"target": "Neu5Gc(a2-3)Gal(b1-4)GlcNAc", "outline": "as §1"}, "Neu5Gc(a2-6)GalNAc": {"target": "Neu5Gc(a2-6)GalNAc", "outline": "as §1"}},
  "note": "The full list was thinned out, with the strongest signals kept by preference.",
  "data": [
    {"binder": "MpAFP NterminalRI GFP (Marinomonas primoryensis) (protein) MSDNQFPFATLGNAIGFITKLDGSVTVQSIDGQERVLKLGDPIFFGETVLTGGSGSVTIAFVDGTDVVIGGDSIVEMTDEIYNTGDNEDLVADSSSEIDALQNAILAGDDPTLIQDAPAAGNTLADQQRVDVSIERNDNSAQAGFGVDTQSSLPTYGYDTDNGNGGQATEREYSAPSLSRTLNQSPLLEHHHHHH", "values": [
      {"measurement": "glycan array binding signal (z-score)", "setting": "[1]", "value": -0.16},
      {"measurement": "glycan array binding signal (z-score)", "setting": "Glc(b1-4)Glc", "value": 0.784},
      {"measurement": "glycan array binding signal (z-score)", "setting": "GlcA(b1-6)Gal", "value": -0.407},
      {"measurement": "glycan array binding signal (z-score)", "setting": "[2]", "value": 6.32},
      {"measurement": "glycan array binding signal (z-score)", "setting": "[3]", "value": 6.83},
      {"measurement": "glycan array binding signal (z-score)", "setting": "[4]", "value": 2.6},
      {"measurement": "glycan array binding signal (z-score)", "setting": "[5]", "value": 0.255},
      {"measurement": "glycan array binding signal (z-score)", "setting": "[6]", "value": -0.344},
      {"measurement": "glycan array binding signal (z-score)", "setting": "[7]", "value": -0.441},
      {"measurement": "glycan array binding signal (z-score)", "setting": "GlcNAc(b1-4)GlcNAc", "value": 4.84},
      {"measurement": "glycan array binding signal (z-score)", "setting": "[8]", "value": 2.93},
      {"measurement": "glycan array binding signal (z-score)", "setting": "[9]", "value": -0.195},
      {"measurement": "glycan array binding signal (z-score)", "setting": "[10]", "value": -0.078},
      {"measurement": "glycan array binding signal (z-score)", "setting": "[11]", "value": -0.531},
      {"measurement": "glycan array binding signal (z-score)", "setting": "[12]", "value": 2.98},
      {"measurement": "glycan array binding signal (z-score)", "setting": "[13]", "value": 3.31},
      {"measurement": "glycan array binding signal (z-score)", "setting": "[14]", "value": -0.574},
      {"measurement": "glycan array binding signal (z-score)", "setting": "[15]", "value": -0.63},
      {"measurement": "glycan array binding signal (z-score)", "setting": "[16]", "value": -0.202},
      {"measurement": "glycan array binding signal (z-score)", "setting": "[17]", "value": -0.385},
      {"measurement": "glycan array binding signal (z-score)", "setting": "[18]", "value": 1.24},
      {"measurement": "glycan array binding signal (z-score)", "setting": "[19]", "value": -0.027},
      {"measurement": "glycan array binding signal (z-score)", "setting": "[20]", "value": -0.212},
      {"measurement": "glycan array binding signal (z-score)", "setting": "Neu5Ac(a2-6)GalNAc", "value": -0.388},
      {"measurement": "glycan array binding signal (z-score)", "setting": "[21]", "value": -0.655},
      {"measurement": "glycan array binding signal (z-score)", "setting": "[22]", "value": -0.632},
      {"measurement": "glycan array binding signal (z-score)", "setting": "Neu5Gc(a2-6)GalNAc", "value": 3.75}
    ]}
  ]
}
